Laboratory results from PubChem BioAssay (NCATS).
Several values for one entry are separate records, joined by “and”; a condition that tells them apart may be missing. Identical values can stand only once. Inconclusive results are not listed. Entries that show only a call come without a potency. Activity calls are given as the source filed them. Unless noted, calls follow the shape of the full dose curve.

Key:
[1] = Cell Viability - BJ (AID 421); conditions: BJ fibroblast viability, qHTS;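 also: potency is read from the fitted curve at half-maximal effect; cells exposed to compound for 40 hours at 37 °C before readout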
Outline: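 Luminescent ATP signal (CellTiter-Glo, 20 min at room temperature) served as the read-out of viable BJ cells after 40 hours of compound treatment. Responses were scaled between DMSO and 100 uM tamoxifen, and AC50 values were obtained by Hill modeling.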

[2] = Cell Viability - Jurkat (AID 426;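 active = dose-dependent loss of cell ATP signal giving a full or clear fitted curve, ranked by lower potency value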;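 also: potency is read from the fitted curve at half-maximal effect; cells exposed to compound for 40 hours at 37 °C before ATP read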); conditions: qHTS
Outline: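 Cells of the human T-cell leukemia line Jurkat (E6-1) are seeded at 5000 per well, treated with compound across a concentration range for 40 hours at 37 °C, then lysed with CellTiter-Glo; luminescence reports ATP.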

[3] = Cell Viability - Hek293 (AID 427;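 active = compounds whose dose-response curve shows a full or clear partial loss of cell viability, called from curve shape rather than a numeric limit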;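 also: potency is read from the fitted curve at half-maximal effect; cells exposed to compound for 40 hours at 37 °C before reading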); conditions: qHTS
Outline: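 Luminescent ATP read-out (CellTiter-Glo, 20 min RT) after 40 hr compound exposure at 37 °C in complete medium. Signal normalized to DMSO (basal) and 100 uM tamoxifen (100% inhibition); concentration-response fitted with the standard Hill equation to give AC50.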

[4] = Cell Viability - SK-N-SH (AID 435); conditions: SK-N-SH neuroblastoma cell viability qHTS;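 also: potency is read from the fitted curve at half-maximal effect; compound exposure lasted 40 h at 37 °C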
Outline: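 Luminescent ATP signal served as the viability read-out after 40 hours of compound treatment of human neuroblastoma SK-N-SH cells. Concentration-response data, scaled between DMSO and 100 uM tamoxifen, gave AC50 values by standard Hill modeling.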

[5] = Cell Viability - NIH 3T3 (AID 541; active = well fitted curve in the direction sought with a large enough effect; an effect the other way counts as inactive or inconclusive; also: nearly all actives have a fitted effect of over 25% in size); conditions: NIH 3T3 cell viability, qHTS; activity change, negative = cytotoxicity: at 92.2 µM (top of the series)
Outline: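 Cells seeded at 1000/well, rested 5 hr at 37 °C, then dosed and incubated 40 hr at 37 °C. CellTiter-Glo added, 20 min room temperature, luminescence read. AC50 by Hill fit.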

[6] = Cell Viability - HUV-EC-C (AID 542; active = well fitted curve in the direction sought with a large enough effect; an effect the other way counts as inactive or inconclusive; also: nearly all actives have a fitted effect of over 35% in size); conditions: HUV-EC-C endothelial cell viability, qHTS; series mostly up to 92.2 µM
Outline: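 Cells were seeded at 1000 per well and incubated 5 hr at 37 °C before compound addition. After 40 hr at 37 °C, CellTiter-Glo reagent was added for 20 min and luminescence read. AC50 values came from Hill-equation modelling.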

[7] = Cell Viability - H-4-II-E (AID 543; active = well fitted curve in the direction sought with a large enough effect; an effect the other way counts as inactive or inconclusive; also: nearly all actives have a fitted effect of over 35% in size); conditions: H-4-II-E rat hepatoma viability; series mostly up to 92.2 µM
Outline: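 Cells seeded at 1500 per well and rested 5 hr; compounds added; 40 hr incubation at 37 °C; CellTiter-Glo added, 20 min at room temperature; luminescence read. Hill-equation fits gave AC50.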

[8] = Cell Viability - SH-SY5Y (AID 544; active = well fitted curve in the direction sought with a large enough effect; an effect the other way counts as inactive or inconclusive; also: nearly all actives have a fitted effect of over 55% in size); conditions: SH-SY5Y neuroblastoma cell viability; series mostly up to 92.2 µM
Outline: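 Cells were plated at 1500 per well and allowed 5 hr at 37 °C. Compounds were added across a concentration range and incubated 40 hr at 37 °C. CellTiter-Glo was added for 20 min at room temperature before luminescence reading.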

[9] = Cell Viability - Renal Proximal Tubule (AID 545; active = well fitted curve in the direction sought with a large enough effect; an effect the other way counts as inactive or inconclusive; also: nearly all actives have a fitted effect of over 40% in size); conditions: renal proximal tubule cells viability, primary cells of rat origin; at 91.7 µM (top of the series)
Outline: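 Luminescent ATP signal (CellTiter-Glo) served as the viability read-out after 40 hr compound exposure of freshly isolated rat proximal tubule cells at 37 °C. Concentration-dependent ATP loss was fitted with the Hill equation to give AC50.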

[10] = Cell Viability - Mesenchymal (AID 546; active = well fitted curve in the direction sought with a large enough effect; an effect the other way counts as inactive or inconclusive;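 also: cells exposed to compound for 40 hours before reading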); conditions: mesenchymal cells viability, qHTS; activity change, negative = cytotoxicity: at 91.7 µM (top of the series)
Outline: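 In this qHTS cytotoxicity format, glomerulus-derived human mesenchymal kidney cells received compound for 40 hr, then luciferase-based ATP quantitation. Concentration-response data were fitted with the Hill equation.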

[11] = qHTS Assay for Identification of Small Molecule Inducers of Hypoxia Response (AID 2120; active = well fitted curve in the direction sought with a large enough effect in the signal ratio, with a control signal flat, not every such curve was filed as active; the % refers to the signal ratio); conditions: hypoxia response reporter cells, beta-lactamase ratio readout; series mostly up to 104 µM
Outline: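 Cell-based qHTS for reporter induction: hypoxia response element controlled beta-lactamase in ME-180 cells. Compounds incubated 17 h at 37 degrees C; activity from blue/green (460/530 nm) ratio, inducers ranked by AC50.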

[12] = target: Estrogen receptor (Homo sapiens) (UniProt P03372); experiment: qHTS assay for small molecule agonists of estrogen receptor alpha signaling (AID 588514); conditions: ER-alpha-UAS-bla HEK293, beta-lactamase ratio, 18 h; series mostly up to 76.8 µM; also: nearly all actives have a fitted effect of over 70% in size
Outline: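 Efficacy is expressed against 20 nM 17-beta-estradiol (100%) and DMSO basal (0%); EC50 from Hill equation. Assay: beta-lactamase reporter in ER-alpha-UAS-bla HEK 293 cells, 18 h compound incubation, CCF4 detection.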

[13] = target: Glucocorticoid receptor (Homo sapiens) (UniProt P04150); experiment: qHTS assay for small molecule antagonists of glucocorticoid receptor signaling (AID 588533; active = well fitted inhibition curve with a large enough effect in the signal ratio, with a control signal flat, not every such curve was filed as active; the % refers to the signal ratio;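 also: cells stimulated with 2 nM dexamethasone as agonist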); conditions: HeLa MMTV-bla, GRE beta-lactamase ratio, antagonist mode, 18 h; series mostly up to 76.8 µM
Outline: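 Antagonist-mode qHTS: compound titrations added to GRE-bla HeLa cells, then dexamethasone 2 nM final; 18 h, 37 C. CCF4 FRET fluorescence normalized to dexamethasone and DMSO; IC50 from Hill fit.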

[14] = qHTS assay for small molecule antagonists of peroxisome proliferator-activated receptor delta signaling (AID 588535); conditions: HEK293T PPARd-UAS-bla, beta-lactamase FRET ratio, 18 h; 460 nm channel;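 also: cells co-treated with a PPAR-delta agonist as stimulator during compound exposure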
Outline: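 Inhibition of PPAR-delta response element-driven beta-lactamase expression is measured in HEK293T cells exposed to a compound titration series for 18 hrs at 37 C. Half-maximal inhibition comes from Hill equation fitting.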

[15] = target: Peroxisome proliferator-activated receptor gamma (Homo sapiens) (UniProt P37231); experiment: qHTS assay for small molecule antagonists of peroxisome proliferator-activated receptor gamma signaling (AID 588537; active = well fitted inhibition curve with a large enough effect in the signal ratio, with a control signal flat, not every such curve was filed as active; the % refers to the signal ratio;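 also: reporter cells co-stimulated with 50 nM rosiglitazone agonist during compound treatment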); conditions: HEK293 PPARg-UAS-bla, beta-lactamase ratio, antagonist mode; series mostly up to 76.8 µM
Outline: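 Compounds are tested as concentration series for inhibition of rosiglitazone-driven (50 nM) reporter expression in GeneBLAzer PPAR-gamma-UAS-bla HEK293 cells. After 16 h at 37 C, CCF4 substrate is added for 2 h at room temperature and blue/green fluorescence is measured.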

[16] = target: Vitamin D3 receptor (Homo sapiens) (UniProt P11473); experiment: qHTS assay for small molecule antagonists of vitamin D receptor signaling (AID 588541); conditions: HEK293T VDR-UAS-bla, beta-lactamase ratio, antagonist mode; series mostly up to 76.7 µM;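 also: receptor activated by calcitriol during compound treatment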
Outline: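 VDR-UAS-bla HEK293T cells (2000/well, 2% charcoal-stripped FBS) were treated with titrated compounds plus 1-alpha,25-dihydroxyvitamin D3 (50 nM or 3 nM final) for 16 h at 37 C. CCF4 beta-lactamase fluorescence was read; Hill fits gave IC50.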

[17] = target: Vitamin D3 receptor (Homo sapiens) (UniProt P11473); experiment: qHTS assay for small molecule agonists of vitamin D receptor signaling (AID 588543); conditions: HEK293T VDR-UAS-bla, beta-lactamase ratio, 16 h; series mostly up to 76.8 µM
Outline: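 Reporter cells (HEK293T, VDR-UAS-bla) were seeded in medium with 2% charcoal-stripped serum and incubated 5 h, then compounds in concentration series were added for 16 h at 37 °C. Stimulation was scaled between DMSO basal and 50 nM 1α,25-dihydroxyvitamin D3.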

[18] = qHTS assay for small molecule agonists of retinoid X receptor alpha signaling (AID 588544); conditions: HEK293T RXRa-UAS-bla, beta-lactamase reporter, 18 h; 530 nm emission
[19] = target: Retinoic acid receptor RXR-alpha (Homo sapiens) (UniProt P19793); experiment: as above; conditions: HEK293T RXRa-UAS-bla, beta-lactamase reporter, 18 h; series mostly up to 76.7 µM
[20] = target: Thyroid hormone receptor beta (Homo sapiens) (UniProt P10828); experiment: qHTS assay for small molecule agonists of thyroid hormone receptor beta signaling (AID 588545); conditions: TR-UAS-bla GripTite HEK 293, beta-lactamase ratio, agonist mode, 18 h, percent of T3 response, DMSO as zero; series mostly up to 76.7 µM
Outline: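 TR-UAS-bla GripTite HEK 293 cells (2500/well, medium with 2% charcoal/dextran FBS) were treated in agonist mode for 18 h at 37 C, titrated. Beta-lactamase was read by CCF4 ratio after 2 h; normalized to 10 nM T3 (100%) and DMSO, Hill-fitted for EC50 and efficacy.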

Sequence of Thyroid hormone receptor beta (Homo sapiens) (P10828 whole entry, looked up): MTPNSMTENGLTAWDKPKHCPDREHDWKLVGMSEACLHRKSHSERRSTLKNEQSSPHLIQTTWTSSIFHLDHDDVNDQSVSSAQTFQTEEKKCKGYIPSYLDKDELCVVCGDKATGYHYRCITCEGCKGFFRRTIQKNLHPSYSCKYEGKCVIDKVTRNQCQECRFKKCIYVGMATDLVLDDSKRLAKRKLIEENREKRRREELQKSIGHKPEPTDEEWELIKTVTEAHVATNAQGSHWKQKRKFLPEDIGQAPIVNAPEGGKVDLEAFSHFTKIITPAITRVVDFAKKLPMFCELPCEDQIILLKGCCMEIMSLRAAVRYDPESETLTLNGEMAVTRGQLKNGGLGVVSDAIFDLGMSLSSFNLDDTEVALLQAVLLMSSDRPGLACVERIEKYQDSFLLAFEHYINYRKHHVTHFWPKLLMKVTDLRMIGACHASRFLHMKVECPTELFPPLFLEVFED
Sequence of Vitamin D3 receptor (Homo sapiens) (P11473 whole entry, looked up): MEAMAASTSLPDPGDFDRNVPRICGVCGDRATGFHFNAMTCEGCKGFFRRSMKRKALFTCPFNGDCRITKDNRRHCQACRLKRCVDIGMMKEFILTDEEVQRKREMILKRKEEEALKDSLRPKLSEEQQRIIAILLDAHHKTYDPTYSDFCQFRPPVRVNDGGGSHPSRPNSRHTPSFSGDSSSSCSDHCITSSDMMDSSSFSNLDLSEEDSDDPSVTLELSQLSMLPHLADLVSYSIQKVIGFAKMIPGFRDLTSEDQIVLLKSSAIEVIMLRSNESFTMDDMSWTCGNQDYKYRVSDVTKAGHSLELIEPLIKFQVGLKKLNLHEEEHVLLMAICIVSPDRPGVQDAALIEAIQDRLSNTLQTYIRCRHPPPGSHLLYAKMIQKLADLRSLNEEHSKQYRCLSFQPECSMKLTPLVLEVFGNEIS
Sequence of Estrogen receptor (Homo sapiens) (P03372 whole entry, looked up): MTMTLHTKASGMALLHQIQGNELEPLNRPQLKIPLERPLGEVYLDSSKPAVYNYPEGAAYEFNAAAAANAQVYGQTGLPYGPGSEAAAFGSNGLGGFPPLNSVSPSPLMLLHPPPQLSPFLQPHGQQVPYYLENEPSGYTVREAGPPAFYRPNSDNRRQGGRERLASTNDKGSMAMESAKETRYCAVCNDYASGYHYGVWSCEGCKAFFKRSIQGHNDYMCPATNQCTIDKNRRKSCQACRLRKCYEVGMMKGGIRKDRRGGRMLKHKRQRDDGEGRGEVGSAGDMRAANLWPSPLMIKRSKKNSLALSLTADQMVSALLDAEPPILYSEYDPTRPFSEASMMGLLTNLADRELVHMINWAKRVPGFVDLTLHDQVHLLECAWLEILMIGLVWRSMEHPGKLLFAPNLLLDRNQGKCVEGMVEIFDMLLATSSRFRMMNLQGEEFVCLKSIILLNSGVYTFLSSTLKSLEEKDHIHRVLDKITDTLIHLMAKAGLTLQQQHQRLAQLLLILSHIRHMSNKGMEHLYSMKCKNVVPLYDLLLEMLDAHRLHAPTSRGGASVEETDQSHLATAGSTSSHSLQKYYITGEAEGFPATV
Sequence of Glucocorticoid receptor (Homo sapiens) (P04150 whole entry, looked up): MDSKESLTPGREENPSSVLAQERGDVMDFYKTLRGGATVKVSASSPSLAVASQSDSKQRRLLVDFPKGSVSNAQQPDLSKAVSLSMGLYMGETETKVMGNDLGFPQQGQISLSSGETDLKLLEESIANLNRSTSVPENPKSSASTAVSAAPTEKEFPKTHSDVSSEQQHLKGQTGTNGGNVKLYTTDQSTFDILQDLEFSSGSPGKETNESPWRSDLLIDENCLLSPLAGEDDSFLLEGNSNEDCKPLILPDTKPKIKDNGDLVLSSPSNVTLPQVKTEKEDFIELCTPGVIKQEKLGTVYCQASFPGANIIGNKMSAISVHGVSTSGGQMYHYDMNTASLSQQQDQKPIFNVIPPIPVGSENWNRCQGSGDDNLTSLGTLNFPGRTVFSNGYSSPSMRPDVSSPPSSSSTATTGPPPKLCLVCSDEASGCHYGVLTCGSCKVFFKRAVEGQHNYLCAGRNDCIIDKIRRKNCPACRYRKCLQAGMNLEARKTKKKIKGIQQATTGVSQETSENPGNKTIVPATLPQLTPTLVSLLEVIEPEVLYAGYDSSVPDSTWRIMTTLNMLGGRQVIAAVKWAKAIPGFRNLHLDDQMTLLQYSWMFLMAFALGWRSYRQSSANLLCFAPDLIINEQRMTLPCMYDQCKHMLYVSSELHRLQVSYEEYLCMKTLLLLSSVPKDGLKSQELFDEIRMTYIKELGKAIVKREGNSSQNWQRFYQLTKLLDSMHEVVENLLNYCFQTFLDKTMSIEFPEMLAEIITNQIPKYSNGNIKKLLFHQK
Sequence of Peroxisome proliferator-activated receptor gamma (Homo sapiens) (P37231 whole entry, looked up): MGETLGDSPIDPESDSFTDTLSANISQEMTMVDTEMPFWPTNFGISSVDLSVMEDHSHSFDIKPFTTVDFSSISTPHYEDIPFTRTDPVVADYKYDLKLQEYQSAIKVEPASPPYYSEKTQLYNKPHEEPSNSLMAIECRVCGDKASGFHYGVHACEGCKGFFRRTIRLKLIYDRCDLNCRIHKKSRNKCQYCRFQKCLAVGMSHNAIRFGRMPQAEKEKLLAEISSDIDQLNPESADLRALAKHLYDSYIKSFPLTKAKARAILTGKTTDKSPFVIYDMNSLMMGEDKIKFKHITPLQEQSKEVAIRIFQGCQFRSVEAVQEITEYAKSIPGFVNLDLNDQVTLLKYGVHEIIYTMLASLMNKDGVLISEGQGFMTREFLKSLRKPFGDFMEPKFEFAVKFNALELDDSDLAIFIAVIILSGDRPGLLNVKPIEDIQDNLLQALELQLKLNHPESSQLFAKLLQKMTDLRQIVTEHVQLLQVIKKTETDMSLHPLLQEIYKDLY
Sequence of Retinoic acid receptor RXR-alpha (Homo sapiens) (P19793 whole entry, looked up): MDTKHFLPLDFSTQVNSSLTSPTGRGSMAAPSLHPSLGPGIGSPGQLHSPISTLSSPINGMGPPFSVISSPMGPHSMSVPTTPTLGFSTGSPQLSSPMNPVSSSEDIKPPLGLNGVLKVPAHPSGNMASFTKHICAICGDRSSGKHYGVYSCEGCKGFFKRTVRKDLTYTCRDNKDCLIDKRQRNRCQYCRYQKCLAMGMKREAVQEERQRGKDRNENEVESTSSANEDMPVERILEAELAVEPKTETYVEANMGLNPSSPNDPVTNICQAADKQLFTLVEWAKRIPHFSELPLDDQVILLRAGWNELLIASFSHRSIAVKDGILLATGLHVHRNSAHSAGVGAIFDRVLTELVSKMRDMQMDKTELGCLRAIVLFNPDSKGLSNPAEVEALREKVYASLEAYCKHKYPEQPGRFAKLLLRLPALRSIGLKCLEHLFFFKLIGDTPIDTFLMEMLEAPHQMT

Compound	Potency [1]	Potency [2]	Potency [3]	Potency [4]	Potency [5]	outcome [6]	Potency [7]	Potency [8]	activity change, negative = cytotoxicity [9]	activity change, negative = cytotoxicity [10]	outcome [11]	Potency [12]	Potency [13]	max response [14]	outcome [15]	outcome [16]	outcome [17]	max response [18]	outcome [19]	outcome [20]
c1ccc2scnc2c1	> 92 µM (inactive)	> 92 µM (inactive)	> 92 µM (inactive)	> 92 µM (inactive)	inactive	inactive	inactive	inactive	-4.16% (inactive)	-5.46% (inactive)	inactive	inactive	inactive	3.24%	inactive	inactive	inactive	-4.98%	inactive	inactive
O=S(=O)(O)c1ccccc1	> 92 µM (inactive)	> 92 µM (inactive)	> 92 µM (inactive)	> 92 µM (inactive)	inactive	inactive	inactive	inactive	-1.46% (inactive)	0.153% (inactive)	inactive	–	inactive	1.28%	inactive	inactive	inactive	0.332%	inactive	inactive
O=C(O)c1ccccc1C(c1ccc(O)cc1)c1ccc(O)cc1	> 92 µM (inactive)	> 92 µM (inactive)	> 92 µM (inactive)	> 92 µM (inactive)	inactive	inactive	inactive	inactive	1.41% (inactive)	8.62% (inactive)	inactive	inactive	inactive	8.38% and 8.06%	inactive	–	–	-8.41% and -22.6%	inactive	inactive
O[C@@H]([C@H](O)[C@@H](O)CBr)[C@@H](O)CBr	> 92 µM (inactive)	> 92 µM (inactive)	> 92 µM (inactive)	> 92 µM (inactive)	inactive	inactive	inactive	inactive	2.79% (inactive)	7.81% (inactive)	inactive	inactive	–	–	–	inactive	inactive	-11.8%	inactive	inactive
Cc1cccc(O)c1	–	–	–	–	–	–	–	–	–	–	–	inactive	inactive	-22.1% and -37.2%	inactive	–	–	–	–	–
CC1(C)S[C@@H]2[C@H](NC(=O)COc3ccccc3)C(=O)N2[C@H]1C(=O)O	–	–	–	–	–	–	–	–	–	–	–	–	–	39.2%	inactive	inactive	inactive	-5.75%	inactive	inactive
O=[N+]([O-])c1cccc(Cl)c1Cl	> 92 µM (inactive)	> 92 µM (inactive)	> 92 µM (inactive)	> 92 µM (inactive)	inactive	inactive	inactive	inactive	-2.04% (inactive)	4.81% (inactive)	inactive	inactive	inactive	-5.68% and -3.79%	inactive	inactive	inactive	6.35% and -11.4%	inactive	–
